# In the supplement of paper PMC10037445:
# Several values for one entry are separate records, joined by “and”; a condition that tells them apart may be missing. Identical values can stand only once. ± gives the standard deviation of the averaged measurements. Whole data set: some 2,900 compounds, median “IRF Lucia reporter activity, fold change vs agonist alone” near 0.9, cut for the highest 2% near 2.8. For the sample, the highest values were picked, then their nearest neighbours and some compounds at random.
# Assays:
# [1] = system: RAW-Dual; assay: IRF Lucia reporter activity, fold change vs agonist alone; cytotoxicity flag (confluency mask): not cytotoxic; higher = enhanced IRF activity
# In short: (§1)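 Library stock was pin-tooled at 50 nL into 384-well plates of RAW-Dual macrophages (50,000 cells/well, DMEM), followed 1 h later by a PRR agonist, and the cells were kept at 37 °C, 5% CO2. Supernatant collected after 20 hours was read for IRF by QuantiLuc luminescence and for NF-κB by QuantiBlue absorbance at 620 nm. Reporter activity is fold change over agonist-alone wells, and a well counted as cytotoxic when its IncuCyte confluency was below 70% of agonist controls in both mask sets.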
# [2] = system: RAW-Dual; assay: IRF Lucia reporter activity, fold change vs agonist alone; higher = enhanced IRF activity; conditions: agonist: MPLA (TLR4) […]
# In short: as §1
# [3] = system: RAW-Dual; assay: IRF Lucia reporter activity, fold change vs agonist alone; cytotoxicity flag (confluency mask): cytotoxic (confluency <70% of control); higher = enhanced IRF activity
# In short: as §1
# [4] = agonist: 3'3'-cGAMP (STING) 10 ug/mL
# [5] = library stock concentration (final ~1000-fold dilution): 10 mM, cytotoxicity flag (confluency mask): not cytotoxic
# [6] = library stock concentration (final ~1000-fold dilution): 10 mM, cytotoxicity flag (confluency mask): cytotoxic (confluency <70% of control)
compound,measurement,setting,value
CC(Nc1ncnc2[nH]cnc12)c1cc2cccc(Cl)c2c(=O)n1-c1ccccc1 (centres undefined) (library stock concentration (final ~1000-fold dilution): 10 mM),IRF Lucia reporter activity,[1]; [4],0.659
same,IRF Lucia reporter activity,[1]; agonist: LPS (TLR4) 0.1 ug/mL,0.799
CC(Nc1ncnc(N)c1C#N)c1cc2cccc(-c3ccc(=O)n(C)c3)c2c(=O)n1C(C)C (centres undefined),IRF Lucia reporter activity,[2]; [5],7.07
CC(NC(=O)c1c(N)nn2cccnc12)c1cc2cccc(C#Cc3cnn(C)c3)c2c(=O)n1-c1ccccc1 (centres undefined) (library stock concentration (final ~1000-fold dilution): 10 mM),IRF Lucia reporter activity,[1]; [4],0.813
same,IRF Lucia reporter activity,[1]; agonist: LPS (TLR4) 0.1 ug/mL,1.14
CC(Nc1ncnc(N)c1C#N)c1cc2cccc(-c3ccc(=O)n(C)c3)c2c(=O)n1C(C)C (centres undefined) (library stock concentration (final ~1000-fold dilution): 10 mM),IRF Lucia reporter activity,[1]; [4],1.14
same,IRF Lucia reporter activity,[1]; agonist: LPS (TLR4) 0.1 ug/mL,8.45
CC(Nc1ncnc2[nH]cnc12)c1cc2cccc(Cl)c2c(=O)n1-c1ccccc1 (centres undefined),IRF Lucia reporter activity,[2]; [5],1.42
Cl.Fc1ccc(C2CCNCC2COc2ccc3c(c2)OCO3)cc1 (centres undefined) (library stock concentration (final ~1000-fold dilution): 10 mM),IRF Lucia reporter activity,[1]; [4],0.928
same,IRF Lucia reporter activity,[1]; agonist: LPS (TLR4) 0.1 ug/mL,1.02
Cl.Fc1ccc(C2CCNCC2COc2ccc3c(c2)OCO3)cc1 (centres undefined),IRF Lucia reporter activity,[2]; [5],1.35
OCC1=CC(O)C2C=COC(OC3OC(CO)C(O)C(O)C3O)C12 (centres undefined) (library stock concentration (final ~1000-fold dilution): 10 mM),IRF Lucia reporter activity,[1]; [4],1.05
same,IRF Lucia reporter activity,[1]; agonist: LPS (TLR4) 0.1 ug/mL,1.37
OCC1=CC(O)C2C=COC(OC3OC(CO)C(O)C(O)C3O)C12 (centres undefined),IRF Lucia reporter activity,[2]; [5],1.01
OCc1c[nH]c2ccccc12 (library stock concentration (final ~1000-fold dilution): 10 mM),IRF Lucia reporter activity,[1]; [4],0.803 and 0.565
same,IRF Lucia reporter activity,[1]; agonist: LPS (TLR4) 0.1 ug/mL,0.839 and 0.758
c1ccc2c(CCNc3ccc(Nc4ccncc4)cc3)c[nH]c2c1,IRF Lucia reporter activity,[2]; [5],2.97
O=C(O)CCc1c[nH]c2ccccc12 (library stock concentration (final ~1000-fold dilution): 10 mM),IRF Lucia reporter activity,[1]; [4],0.921
same,IRF Lucia reporter activity,[1]; agonist: LPS (TLR4) 0.1 ug/mL,1.18
OCc1c[nH]c2ccccc12,IRF Lucia reporter activity,[2]; [5],1.07 ± 0.022
c1ccc2c(CCNc3ccc(Nc4ccncc4)cc3)c[nH]c2c1 (library stock concentration (final ~1000-fold dilution): 10 mM),IRF Lucia reporter activity,[1]; [4],0.706
same,IRF Lucia reporter activity,[1]; agonist: LPS (TLR4) 0.1 ug/mL,0.612
CN1CC2c3ccccc3Oc3ccc(Cl)cc3C2C1.O=C(O)/C=C\C(=O)O (centres undefined),IRF Lucia reporter activity,[2]; [6],1.95
CN1CC2c3ccccc3Oc3ccc(Cl)cc3C2C1.O=C(O)/C=C\C(=O)O (centres undefined) (library stock concentration (final ~1000-fold dilution): 10 mM),IRF Lucia reporter activity,[3]; [4],0.746
same,IRF Lucia reporter activity,[3]; agonist: LPS (TLR4) 0.1 ug/mL,0.716
O=[N+]([O-])c1ccc(Sc2cccc[n+]2[O-])c2nonc12 (library stock concentration (final ~1000-fold dilution): 10 mM),IRF Lucia reporter activity,[3]; [4],0.262
same,IRF Lucia reporter activity,[3]; agonist: LPS (TLR4) 0.1 ug/mL,0.0128
C#CCN(C)CCCOc1ccc(Cl)cc1Cl.Cl,IRF Lucia reporter activity,[2]; [5],1.12
C#CCN(C)CCCOc1ccc(Cl)cc1Cl.Cl (library stock concentration (final ~1000-fold dilution): 10 mM),IRF Lucia reporter activity,[1]; [4],1.06
same,IRF Lucia reporter activity,[1]; agonist: LPS (TLR4) 0.1 ug/mL,1.19
O=C(Nc1cc(C(F)(F)F)ccc1C(F)(F)F)c1cc(Br)ccc1O (library stock concentration (final ~1000-fold dilution): 10 mM),IRF Lucia reporter activity,[3]; [4],0.0368
same,IRF Lucia reporter activity,[3]; agonist: LPS (TLR4) 0.1 ug/mL,4.46
CC(ONC(=O)c1cc(C(F)(F)F)cc(C(F)(F)F)c1)C(=O)Nc1ccc(Cl)cc1 (centres undefined) (library stock concentration (final ~1000-fold dilution): 10 mM),IRF Lucia reporter activity,[1]; [4],0.52
same,IRF Lucia reporter activity,[1]; agonist: LPS (TLR4) 0.1 ug/mL,0.52
O=C(Nc1cc(C(F)(F)F)ccc1N1CCCCC1)c1ccncc1 (library stock concentration (final ~1000-fold dilution): 10 mM),IRF Lucia reporter activity,[1]; [4],1.05
same,IRF Lucia reporter activity,[1]; agonist: LPS (TLR4) 0.1 ug/mL,0.874
O=C(Nc1cc(C(F)(F)F)cc(C(F)(F)F)c1)c1cc(Cl)ccc1O,IRF Lucia reporter activity,[2]; [6],3.54 ± 1.7
CC12C=CC(=O)NC1CCC1C2CCC2(C)C(C(=O)Nc3cc(C(F)(F)F)ccc3C(F)(F)F)CCC12 (centres undefined),IRF Lucia reporter activity,[2]; [5],1.08
O=C(Nc1ccc([N+](=O)[O-])cc1Cl)c1cc(Cl)ccc1O,IRF Lucia reporter activity,[2]; [5],0.899
O=C(Nc1cc(C(F)(F)F)ccc1N1CCCCC1)c1ccncc1,IRF Lucia reporter activity,[2]; [5],1.18
CC12C=CC(=O)NC1CCC1C2CCC2(C)C(C(=O)Nc3cc(C(F)(F)F)ccc3C(F)(F)F)CCC12 (centres undefined) (library stock concentration (final ~1000-fold dilution): 10 mM),IRF Lucia reporter activity,[1]; [4],1.22
same,IRF Lucia reporter activity,[1]; agonist: LPS (TLR4) 0.1 ug/mL,1.38
O=C(Nc1cc(C(F)(F)F)cc(C(F)(F)F)c1)c1cc(Cl)ccc1O (library stock concentration (final ~1000-fold dilution): 10 mM),IRF Lucia reporter activity,[3]; [4],0.03 and 0.0207
same,IRF Lucia reporter activity,[3]; agonist: LPS (TLR4) 0.1 ug/mL,3.59 and 3.92
O=C(Nc1ccc([N+](=O)[O-])cc1Cl)c1cc(Cl)ccc1O (library stock concentration (final ~1000-fold dilution): 10 mM),IRF Lucia reporter activity,[1]; [4],0.354
same,IRF Lucia reporter activity,[1]; agonist: LPS (TLR4) 0.1 ug/mL,2.53
CC1CC(C(=O)O)C2CCC3(C)C(=CCC4C5(C)CCC(O)C(C)(C)C5CCC43C)C2C1C (centres undefined),IRF Lucia reporter activity,[2]; [5],1.06
CC1CC(C(=O)O)C2CCC3(C)C(=CCC4C5(C)CCC(O)C(C)(C)C5CCC43C)C2C1C (centres undefined) (library stock concentration (final ~1000-fold dilution): 10 mM),IRF Lucia reporter activity,[1]; [4],0.973
same,IRF Lucia reporter activity,[1]; agonist: LPS (TLR4) 0.1 ug/mL,1.12
Cc1[nH]c(C=C2C(=O)Nc3ccc(F)cc32)c(C)c1C(=O)NCCN1CCCC1 (library stock concentration (final ~1000-fold dilution): 2 mM),IRF Lucia reporter activity,[1]; [4],0.0313
same,IRF Lucia reporter activity,[1]; agonist: LPS (TLR4) 0.1 ug/mL,0.194
Cc1[nH]c(C=C2C(=O)Nc3ccc(F)cc32)c(C)c1C(=O)NCCN1CCCC1,IRF Lucia reporter activity,"[2]; library stock concentration (final ~1000-fold dilution): 2 mM, cytotoxicity flag (confluency mask): not cytotoxic",0.869
CC(c1ncncc1F)C(O)(Cn1cncn1)c1ccc(F)cc1F (centres undefined) (library stock concentration (final ~1000-fold dilution): 10 mM),IRF Lucia reporter activity,[1]; [4],1.11
same,IRF Lucia reporter activity,[1]; agonist: LPS (TLR4) 0.1 ug/mL,0.893
CC(c1ncncc1F)C(O)(Cn1cncn1)c1ccc(F)cc1F (centres undefined),IRF Lucia reporter activity,[2]; [5],0.639
CC1Cc2c([nH]c3ccccc23)C(c2c(F)cc(/C=C/C(=O)O)cc2F)N1CC(C)(C)F (centres undefined) (library stock concentration (final ~1000-fold dilution): 10 mM),IRF Lucia reporter activity,[1]; [4],1.14
same,IRF Lucia reporter activity,[1]; agonist: LPS (TLR4) 0.1 ug/mL,1.23
Cl.O=C(NC1CCNCC1)c1n[nH]cc1NC(=O)c1c(Cl)cccc1Cl (library stock concentration (final ~1000-fold dilution): 10 mM),IRF Lucia reporter activity,[3]; [4],0.0898
same,IRF Lucia reporter activity,[3]; agonist: LPS (TLR4) 0.1 ug/mL,0.581
